The values below come from PubChem BioAssay AID1851 (National Center for Advancing Translational Sciences (NCATS), 2009).

Screen size: about 16,000 compounds; about 5,100 (32%) were called active. Another 25% or so got no clear call; they are omitted. Some of the results follow. Unmarked numbers belong to inactive results. The call rests on the fitted dose curve; in most records, active means well fitted curve in the direction sought with a large enough effect; inconclusive means small, poorly fitted or top-dose-only effect, or effect the other way; inactive means no such curve, though single readings can be large or run the other way.
On the % scale 0 is the no-effect control and ±100 the full control effect.

For this test, the target named is Cytochrome P450 3A4 (Homo sapiens) (UniProt P08684). Briefly: Cytochrome panel assay with activity outcomes. The conditions noted are these: recombinant CYP, pro-luciferin dealkylation, luminescence, p450-cyp3a4; series mostly up to 57.1 µM.
Cytochrome P450 3A4 (Homo sapiens), sequence (P08684 whole entry, looked up): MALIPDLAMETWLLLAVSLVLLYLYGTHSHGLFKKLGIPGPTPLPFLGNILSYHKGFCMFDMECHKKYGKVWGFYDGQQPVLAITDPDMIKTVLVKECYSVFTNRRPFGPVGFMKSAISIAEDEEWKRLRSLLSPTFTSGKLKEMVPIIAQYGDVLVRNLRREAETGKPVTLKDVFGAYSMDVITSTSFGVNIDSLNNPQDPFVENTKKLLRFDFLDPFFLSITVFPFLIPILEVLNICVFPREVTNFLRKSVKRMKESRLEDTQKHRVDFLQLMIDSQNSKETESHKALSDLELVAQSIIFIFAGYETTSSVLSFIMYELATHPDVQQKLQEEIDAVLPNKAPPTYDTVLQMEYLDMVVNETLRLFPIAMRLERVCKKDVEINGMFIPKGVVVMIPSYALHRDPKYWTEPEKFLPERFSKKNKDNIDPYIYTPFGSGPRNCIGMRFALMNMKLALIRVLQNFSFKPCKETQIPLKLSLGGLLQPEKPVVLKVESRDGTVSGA
For `COc1ccc2[nH]c(=O)c(CN(CCc3ccccc3)C(C)=O)cc2c1`, the AC50 (commonly the midpoint of the concentration-response curve, whichever way the signal moves) is 17.8 µM (active). With `Oc1cc(O)c2c(c1)O[C@@H](c1ccc(O)c(O)c1)[C@H](O[C@@]1(c3cc(O)c(O)c(O)c3)Oc3cc(O)cc(O)c3[C@H](O)[C@@H]1O)C2`, the activity, negative = inhibition is -19.7% [at 11.4 µM]. For the compound `CC(C)NC[C@H](O)c1ccc2ccccc2c1`, the AC50 entry is “inactive”. For `C[C@@H]1NC(=O)C/C=C\[C@@H](C)[C@@H]2C=C[C@H](O)[C@@H](COC(=O)[C@H](C)NC(=O)C/C=C\[C@@H](C)[C@@H]3C=C[C@H](O)[C@@H](COC1=O)O3)O2`, the activity, negative = inhibition was 6.73% [at 11.4 µM]. With `N[C@H](C(=O)O)[C@@H]1[C@@H](C(=O)O)C1(F)F`, the AC50 entry was “inactive”. As for `COc1cc(NC(=O)COC(=O)c2nc3nc(C)cc(C)n3n2)cc(OC)c1`, the activity, negative = inhibition is 20% [at 2.29 µM].

For the compound `CO[C@H]1COC(=O)C/C=C\[C@H](C)[C@@H](NS(=O)(=O)c2ccc(C)cc2)COC(=O)CCC[C@@H]1C`, the AC50 is 3.98 µM (active). For the compound `Cc1cnc(CNc2ncncc2-c2c(C)noc2C)cn1`, the concentration at half-maximal activity (AC50) is 12.6 µM (active). `CCN1C(=O)/C(=C/C=C2/SCCN2C)SC1=S`: the activity, negative = inhibition was 0.316% [at 2.29 µM]. On to `CCc1ccc(OCC(=O)OC2CCS(=O)(=O)C2)cc1` (stereo not given), for which the AC50 entry is “inactive”. Same read-out and setting: the value for `COc1ccc(-c2ccc(N)[n+](CCCC(=O)O)n2)cc1` was “inactive”. As for `CCC1CCCCN1Cc1cc(OC)c(O)c([N+](=O)[O-])c1` (stereo not given), the AC50 result was “inactive”.

`CCCCCCc1c(C[C@H](N)C(=O)O)o[nH]c1=O`: the AC50 result is “inactive”. With `Cn1cc(-c2nc3cnc(Oc4ccccc4)nc3n(C)c2=O)c2ccccc21`, the AC50 entry was “inactive”. On the same count and under the same terms, the value for `COc1ccccc1CNc1ccnc(-c2c(C)noc2C)n1` was 5.01 µM (active); that for `COc1cccc(CSc2nnc(C(F)(F)F)n2Cc2ccc(F)cc2)c1` was 28.2 µM (active). On to `Fc1ccc2nc3[nH]c4ccccc4c3nc2c1`, for which the AC50 is 14.1 µM (active). Take `Cc1ccc(C(=O)c2cn[nH]c2-c2cc(Cl)ccc2O)cc1`: the AC50 was 3.98 µM (active). On to `O=C(O)[C@H](Cc1cc(I)c(O)c(I)c1)C1CCCCC1`, for which the activity, negative = inhibition was -12.6% [at 11.4 µM]. Regarding `CC(=O)OC[C@@H]1O[C@@H](O/N=C2/C[C@@H](O)[C@@H](O)[C@@H]3[C@@H]4C(=O)N([C@@H](C)c5ccccc5)C(=O)[C@H]4CC[C@@H]23)[C@H](OC(C)=O)[C@H](OC(C)=O)[C@@H]1OC(C)=O`, the activity, negative = inhibition was -21% [at 11.4 µM].

As to `CC(C)(C)N1C(=O)[C@H]2[C@H]3[C@H](O)[C@H](O)C/C(=N/OC[C@@H](O)COCc4ccco4)[C@@H]3CC[C@@H]2C1=O`, the AC50 is 5.01 µM (active). On to `CCCCC1CC(/C(C)=N/NC(N)=O)OC1=O` (stereo not given), for which the AC50 entry was “inactive”. `O=C(CSc1nc2ccccc2s1)NNC(=S)Nc1ccc(Br)cc1`: the AC50 was 2.51 µM (active).

For `COc1ccc(S(=O)(=O)Nc2cccc(Cl)c2)cc1OC`, the AC50 is 6.31 µM (active). The same measure, in the same setting: with `COc1cccc(Nc2ncc3nc(-c4cccs4)c(=O)n(Cc4cccs4)c3n2)c1` the entry was “inactive”. In the case of `O=[N+]([O-])c1ccc(NN=C2c3ccccc3Cc3ccccc32)c([N+](=O)[O-])c1`, the activity, negative = inhibition is -5.06% [at 11.4 µM]. Take `COCCCN=CC1=C(O)CC(C)(C)CC1=O`: the AC50 result was “inactive”. Same read-out and setting: the value for `COc1ccc(CCNC(=O)Cn2cnc3c2c(=O)n(C)c(=O)n3C)cc1OC` was 15.8 µM (active). With `COc1ncc2nc(-c3cn(C)c4ccccc34)c(=O)n(CCC#N)c2n1`, the half-maximal activity concentration (AC50) is 6.31 µM (active). Consider `Nc1[nH]c(=O)nc2c1ncn2[C@H]1O[C@@H](CO)[C@@H](O)[C@@H]1O`, for which the activity, negative = inhibition is -8.49% [at 11.4 µM]. With `COc1ccc(CO/N=C/c2c(C)[nH]c(=O)[nH]c2=O)cc1`, the AC50 entry was “inactive”.

Turning to `CCN1CCC[C@H]1CNC(=O)c1cc(S(N)(=O)=O)ccc1OC`, the AC50 result was “inactive”. On to `CC(C)CN1CC[C@@]2(CCCN(C(=O)c3cc(C(F)(F)F)cc(C(F)(F)F)c3)C2)C1`, for which the AC50 was 12.6 µM (active).

Turning to `O=C(O)c1cc(C(=O)C(=O)c2cc(C(=O)O)c(O)c3ccccc23)c2ccccc2c1O`, the activity, negative = inhibition was -22.6% [at 11.4 µM]. Take `COc1cccc(-c2ccc3ncnc(NCc4ccc(OC)cc4OC)c3c2)c1`: the AC50 is 2.51 µM (active). In the case of `COc1cc(/C=N/O)cc(Br)c1OCc1ccc(Cl)cc1`, the half-maximal activity concentration (AC50) is 15.8 µM (active). Same read-out and setting: the value for `O=C(c1cccc(F)c1)N1CCC[C@@]2(CCN(Cc3ccncc3)C2)C1` was 3.16 µM (active); that for `O=C(c1cc(C(F)(F)F)cc(C(F)(F)F)c1)N1CCC[C@@]2(CCN(Cc3nccs3)C2)C1` was 3.16 µM (active). Regarding `COc1ccc(Nc2cc(C(=O)NCCCN3CCN(C)CC3)c3ccccc3n2)cc1`, the AC50 result is “inactive”. For `CC(=O)SCC[N+](C)(C)C`, the AC50 result is “inactive”. As to `CC1CCCC(n2c(=S)[nH]c3ccccc3c2=O)C1C` (stereo not given), the AC50 was 7.94 µM (active).

On to `CCCn1nc2cc(C(=O)NCCc3ccc(C)cc3)ccc2c1OCC`, for which the AC50 is 6.31 µM (active). On to `O=S(=O)(c1ccccc1)c1cnn2c(C(F)(F)F)cc(-c3ccccc3)nc12`, for which the AC50 entry is “inactive”. `CCN(CC)CC[n+]1ccc2c(C)c3[nH]c4ccccc4c3c(C)c2c1`: the activity, negative = inhibition is -16.9% [at 11.4 µM]. For the compound `COc1ccccc1CN1CC[C@@]2(CCCN(C(=O)c3ccco3)C2)C1`, the AC50 is 20 µM (active).

On to `Cc1c(NC(=O)Nc2c(Cl)cccc2Cl)c(=O)n(-c2ccccc2)n1C`, for which the activity, negative = inhibition is 4.74% [at 11.4 µM]. For `COc1ccc(C(=O)Nc2cc(C(C)=O)c(/C=C/N(C)C)oc2=O)cc1`, the AC50 entry is “inactive”. Still for that read-out and setting: the value for `C[C@@H](C(=O)Nc1ccc2ccccc2c1)[C@H]1C[C@]1(C)[C@H](NC(=O)Oc1ccc(F)cc1)c1ccccc1` was 0.794 µM (active); that for `CSc1nnc(-c2sccc2OCc2ccccc2)n1C` was “inactive”; that for `O=c1[nH]ncc2c3ccccc3n(Cc3ccccc3)c12` was “inactive”. On to `CCS(=O)(=O)N1CCC[C@H]2CN3CCc4cc(OC)ccc4[C@@H]3C[C@@H]21`, for which the AC50 is 5.01 µM (active). `COc1ccc2[nH]cc(CCNc3cc(-c4cccnc4)ncn3)c2c1`: the AC50 is 3.98 µM (active). Turning to `Nc1nc(=O)c2[nH]cnc2n1O`, the activity, negative = inhibition is -2.96% [at 11.4 µM].

`COc1ccccc1N1CCN(CCCCNS(=O)(=O)c2cccc3c(N(C)C)cccc23)CC1`: the AC50 was 2.51 µM (active). The same measure, in the same setting: the value for `O=C(O)[C@H]1C[C@@H](CP(=O)(O)O)CCN1` was “inactive”; that for `CCCCN(Cc1ccccc1)C(=O)c1cnc2n(c1=O)CCS2` was “inactive”. For the compound `O=C(Oc1ccccc1)N1CCC2(CCCN(c3ccc(-c4ccccc4)cc3)C2)CC1`, the AC50 is 31.6 µM (active).

Take `CC(=O)OC[C@@H]1O[C@H](C/C=N\O[C@@H](C)c2cn([C@H]3COC[C@H]3O)nn2)C=C[C@@H]1OC(C)=O`: the activity, negative = inhibition is -11.8% [at 11.4 µM]. On the same count and under the same terms, the value for `COC(=O)Nc1nc2ccc(SC(C)C)cc2[nH]1` was 7.47% [at 25.6 µM]. As to `C/C(=N/S(=O)(=O)c1ccc(Cl)c(Cl)c1)OCC(C)(C)C`, the activity, negative = inhibition was -5.85% [at 11.4 µM].
